According to PubChem BioAssay AID1159580 (chemical genetic matrix, 2015):
In all, about 5,500 compounds went through this assay and about 2,000 (36%) were called active. Another 18% or so got no clear call; they are omitted. Cut-off read from the data, not from the text of the source: active = normalized growth mostly below about 0.91 (no sharp cut-off); inconclusive = no clear call, values can overlap the other calls; inactive = mostly above about 0.92. Some of the results follow.

Test: chemical genetic growth profiling, strain panel (AID 1159580);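 note: tested at 20 µM; growth read once vehicle control cultures reached saturation at 30 °C; 1 = growth at the plate median or of vehicle wells; lower values mean less growth of the strain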
Conditions: S. cerevisiae deletion strains, growth OD
[1] = locus YAL040C, strain CLN3, hits give low values
[2] = locus YCL061C, strain MRC1 (second series), hits give low values
[3] = locus YDR363W, strain ESC2, hits give low values
[4] = locus YER002W, strain NOP16, hits give low values
[5] = locus YGR078C, strain PAC10, hits give low values
[6] = locus YJR075W, strain HOC1, hits give low values
[7] = locus YMR263W, strain SAP30, hits give low values
[8] = locus YMR307W, strain GAS1, hits give low values
[9] = locus YNL153C, strain GIM3, hits give low values
[10] = locus YNL175C, strain NOP13, hits give low values
[11] = locus YNL197C, strain WHI3, hits give low values
[12] = locus YNL224C, strain SQS1, hits give low values
[13] = locus YNL322C, strain KRE1, hits give low values
[14] = locus YOR083W, strain WHI5 (second series), hits give low values
[15] = locus YPL055C, strain LGE1, hits give low values
[16] = locus YPL241C, strain CIN2, hits give low values
[17] = locus YDR150W, strain NUM1, hits give low values
[18] = locus YHR030C, strain SLT2, hits give low values
[19] = locus YNL128W, strain TEP1, hits give low values

Measured: normalized growth

CNCCNS(=O)(=O)c1cccc2cnccc12
inactive: [1] 1 | [2] 1 | [3] 1.03 | [4] 1 | [5] 1.02 | [6] 1.01 | [7] 0.998 | [8] 1 | [9] 1.01 | [10] 1.01 | [11] 1.04 | [12] 1 | [13] 1.02 | [14] 1 | [15] 1.01 | [16] 0.999

CCOC(=O)c1csc(N/N=C2/CCCc3ccccc32)n1
active: locus YBR229C, strain ROT2, hits give low values 0.887 | locus YDL101C, strain DUN1, hits give low values 0.862 | locus YDL134C, strain PPH21, hits give low values 0.458 | locus YEL061C, strain CIN8, hits give low values 0.821 | [5] 0.899 | [18] 0.232 | locus YHR087W, strain rtc3, hits give low values 0.899 | [6] 0.867 | locus YLR039C, strain RIC1, hits give low values 0.701 | locus YLR085C, strain ARP6, hits give low values 0.573 | locus YML094W, strain GIM5, hits give low values 0.749 | locus YMR219W, strain ESC1, hits give low values 0.92 | [7] 0.88 | [8] 0.631 | [9] 0.915 | locus YNL298W, strain CLA4 (second series), hits give low values 0.732 | locus YNR030W, strain Alg12, hits give low values 0.779 | [15] 0.692 | [16] 0.747 | locus YPR135W, strain CTF4, hits give low values 0.629
inactive: [17] 0.897 | locus YGR229C, strain SMI1, hits give low values 0.986 | locus YJR043C, strain POL32, hits give low values 0.965 | locus YLR058C, strain SHM2 (second series), hits give low values 0.976 | locus YLR262C, strain YPT6, hits give low values 0.868 | [19] 0.971 | [13] 1 | locus YOL006C, strain TOP1, hits give low values 0.849

Cc1c2ccncc2c(C)c2c1[nH]c1ccccc12
active: [1] 0.101 | [2] 0.0557 | [17] 0.13 | [3] 0.153 | [4] 0.0868 | [5] 0.0788 | [7] 0.362 | [19] 0.083 | [9] 0.0799 | [10] 0.0703 | [11] 0.0671 | [12] 0.0631 | [14] 0.079 | [15] 0.101

Cc1nccc2c1[nH]c1ccccc12
inactive: locus YAL013W, strain DEP1, hits give low values 1.01 | locus YAL021C, strain ccr4, hits give low values 0.956 | locus YAL026C, strain drs2, hits give low values 0.975 | locus YAL030W, strain snc1, hits give low values 0.992 | [1] 1.11 | locus YBL061C, strain skt5, hits give low values 0.975 | locus YBR009C, strain hhf1, hits give low values 0.971 | locus YBR023C, strain chs3, hits give low values 0.974 | locus YBR171W, strain sec66, hits give low values 0.969 | locus YBR231C, strain swc5, hits give low values 0.972 | locus YBR279W, strain paf1, hits give low values 0.991 | locus YCL011C, strain gbp2, hits give low values 0.965 | locus YCL016C, strain dcc1, hits give low values 0.99 | [2] 1.01 | locus YCL069W, strain vba3, hits give low values 0.977 | locus YCR088W, strain abp1, hits give low values 0.977 | locus YDL005C, strain med2, hits give low values 0.965 | locus YDL040C, strain nat1, hits give low values 0.983 | locus YDR001C, strain nth1, hits give low values 0.991 | locus YDR069C, strain doa4, hits give low values 0.941 | locus YDR137W, strain rgp1, hits give low values 0.967 | locus YDR159W, strain sac3, hits give low values 0.989 | locus YDR195W, strain ref2 1.03 | locus YDR297W, strain sur2, hits give low values 0.976 | locus YDR334W, strain swr1, hits give low values 0.971 | locus YDR335W, strain msn5, hits give low values 0.975 | [3] 1 | locus YDR392W, strain spt3, hits give low values 0.963 | locus YEL003W, strain gim4, hits give low values 0.983 | locus YEL037C, strain rad23, hits give low values 0.983 | locus YEL061C, strain CIN8 (second series), hits give low values 0.944 | [4] 0.991 | locus YER015W, strain faa2, hits give low values 0.991 | locus YER016W, strain bim1, hits give low values 0.984 | locus YER111C, strain swi4, hits give low values 0.973 | locus YER155C, strain BEM2 (second series), hits give low values 0.954 | locus YFR010W, strain ubp6, hits give low values 0.955 | locus YGL167C, strain pmr1, hits give low values 0.996 | locus YGL173C, strain kem1, hits give low values 0.981 | locus YGL227W, strain vid30, hits give low values 0.976 | locus YGL240W, strain doc1, hits give low values 0.968 | locus YGL253W, strain hxk2, hits give low values 0.959 | [5] 1.02 | locus YHR013C, strain ard1, hits give low values 0.951 | locus YHR027C, strain rpn1, hits give low values 0.996 | [18] 1.05 | locus YHR079C, strain IRE1, hits give low values 1.06 | locus YHR142W, strain chs7, hits give low values 0.97 | locus YJL092W, strain hpr5, hits give low values 0.963 | locus YJL095W, strain BCK1 (second series), hits give low values 0.972 | locus YJL095W, strain BCK1, hits give low values 1.03 | locus YJL115W, strain asf1, hits give low values 0.975 | locus YJL129C, strain trk1, hits give low values 0.959 | locus YJL154C, strain vps35, hits give low values 0.981 | locus YJL164C, strain tpk1, hits give low values 0.993 | locus YJL166W, strain qcr8, hits give low values 0.972 | locus YJL187C, strain SWE1, hits give low values 0.962 | locus YJR066W, strain TOR1, hits give low values 0.972 | locus YKL160W, strain elf1, hits give low values 0.995 | locus YKR026C, strain gcn3, hits give low values 0.983 | locus YKR091W, strain srl3, hits give low values 0.973 | locus YLL001W, strain dnm1, hits give low values 0.977 | locus YLL026W, hits give low values 0.999 | locus YLL041C, strain sdh2, hits give low values 0.979 | locus YLR027C, strain aat2, hits give low values 0.995 | locus YLR113W, strain HOG1, hits give low values 1.04 | locus YLR221C, strain rsa3, hits give low values 0.971 | locus YLR258W, strain gsy2, hits give low values 0.991 | locus YLR262C, strain YPT6 (second series), hits give low values 0.956 | locus YLR320W, strain mms22, hits give low values 0.97 | locus YLR342W, strain FKS1, hits give low values 0.968 | locus YLR357W, strain rsc2, hits give low values 1.04 | locus YLR370C, strain arc18, hits give low values 0.968 | locus YLR384C, strain iki3, hits give low values 0.996 | locus YML120C, strain ndi1, hits give low values 0.982 | locus YMR058W, strain fet3, hits give low values 0.983 | locus YMR125W, strain sto1, hits give low values 1.02 | locus YMR129W, hits give low values 0.984 | locus YMR205C, strain PFK2, hits give low values 1.01 | locus YMR231W, strain pep5, hits give low values 0.977 | [8] 1.01 | locus YNL071W, strain lat1, hits give low values 0.973 | locus YNL183C, strain NPR1, hits give low values 0.993 | [11] 0.955 | locus YNL209W, strain ssb2, hits give low values 0.993 | locus YNL248C, strain rpa49, hits give low values 0.955 | locus YNL322C, strain KRE1 (second series), hits give low values 0.993 | [13] 1.01 | locus YNR049C, strain mso1, hits give low values 0.976 | locus YOR001W, strain rrp6, hits give low values 0.943 | locus YOR070C, strain gyp1, hits give low values 0.98 | locus YOR080W, strain dia2, hits give low values 0.986 | [14] 1.03 | locus YOR083W, strain WHI5, hits give low values 0.994 | locus YOR106W, strain vam3, hits give low values 0.958 | locus YOR231W, strain MKK1, hits give low values 1.06 | locus YOR265W, strain rbl2, hits give low values 0.972 | locus YOR270C, strain vph1, hits give low values 0.913 | locus YOR290C, strain snf2, hits give low values 0.994 | locus YPL051W, strain arl3, hits give low values 0.988 | locus YPL078C, strain atp4, hits give low values 0.972 | locus YPL106C, strain sse1, hits give low values 0.978 | locus YPL240C, strain hsp82, hits give low values 0.986 | [16] 1.01 | locus YPL256C, strain CLN2, hits give low values 1.04
active: [10] 0.39
